# In PMC4336329 (PLoS ONE, 2015):
# About 14,000 (4.5%) of roughly 310,000 compounds showed an effect of 50% or more. Effects have a minus sign here. The list comes from a sample in which strong results are over-represented; it also holds similar structures and randomly drawn compounds.
# Target: human ether-à-go-go-related gene (hERG) potassium channel (human, UniProt Q12809)
# Assay: primary screen, population patch clamp on CHO cells stably expressing hERG; higher = less effect of the substance
# 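Further: peak tail current of the secondary pulse compared with the same well before compound.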
# Chain of human ether-à-go-go-related gene (hERG) potassium channel (Q12809 whole entry, looked up): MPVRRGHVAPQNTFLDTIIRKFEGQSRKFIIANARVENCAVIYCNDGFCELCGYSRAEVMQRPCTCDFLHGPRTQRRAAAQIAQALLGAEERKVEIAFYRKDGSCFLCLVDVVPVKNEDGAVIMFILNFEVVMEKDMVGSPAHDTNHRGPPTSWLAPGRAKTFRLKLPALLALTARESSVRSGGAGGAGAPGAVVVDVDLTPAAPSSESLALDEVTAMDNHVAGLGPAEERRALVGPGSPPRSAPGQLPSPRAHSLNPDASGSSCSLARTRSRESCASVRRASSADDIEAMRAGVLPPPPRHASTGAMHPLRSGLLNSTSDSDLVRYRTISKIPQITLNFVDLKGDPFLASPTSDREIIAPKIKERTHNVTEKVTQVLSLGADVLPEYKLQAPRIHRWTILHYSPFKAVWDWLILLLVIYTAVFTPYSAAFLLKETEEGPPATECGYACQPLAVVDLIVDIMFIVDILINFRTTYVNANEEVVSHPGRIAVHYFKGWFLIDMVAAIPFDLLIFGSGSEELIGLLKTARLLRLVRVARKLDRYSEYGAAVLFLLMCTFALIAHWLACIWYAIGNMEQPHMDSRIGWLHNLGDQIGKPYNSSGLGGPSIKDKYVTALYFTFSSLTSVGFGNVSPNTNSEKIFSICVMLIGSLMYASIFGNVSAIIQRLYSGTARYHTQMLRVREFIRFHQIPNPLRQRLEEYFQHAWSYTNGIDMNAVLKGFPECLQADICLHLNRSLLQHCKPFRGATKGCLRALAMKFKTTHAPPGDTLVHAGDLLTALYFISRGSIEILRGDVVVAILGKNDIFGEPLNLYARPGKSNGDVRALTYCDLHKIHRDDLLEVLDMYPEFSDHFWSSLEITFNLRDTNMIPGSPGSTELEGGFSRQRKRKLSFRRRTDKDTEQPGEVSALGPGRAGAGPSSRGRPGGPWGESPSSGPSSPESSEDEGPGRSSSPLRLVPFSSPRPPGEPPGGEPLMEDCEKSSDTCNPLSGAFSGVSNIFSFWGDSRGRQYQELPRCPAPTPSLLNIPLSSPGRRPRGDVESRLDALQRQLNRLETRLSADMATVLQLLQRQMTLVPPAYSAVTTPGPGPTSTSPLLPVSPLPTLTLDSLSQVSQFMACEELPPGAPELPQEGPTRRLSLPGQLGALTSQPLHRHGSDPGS
row,Compound,"hERG current change (%, negative = inhibition) at 10uM"
1,O=C(NCC1CCCO1)c1cc(-c2ccc(Cl)cc2Cl)on1 (centres unmarked),-9.68%
2,CC(=O)Nc1cc(C(=O)N2CCc3ccccc3C2)ccc1Sc1ccc(Cl)cc1,-45%
3,O=C(O)c1cccc(NC(=O)c2cn(-c3ccccc3)nc2-c2ccc([N+](=O)[O-])cc2)c1,19.5%
4,COc1ccc(Br)cc1CNc1ccccc1.O=C(O)C(=O)O,9.4%
5,Cc1cccc(NC(=O)c2ccc(C)c(S(=O)(=O)N3CCCCC3)c2)n1,-36.7%
6,Cc1cc(C(F)(F)F)n2ncc(-c3cccc(Br)c3)c2n1,22.6%
7,Cc1ccc(C)c(OCc2cc(C(=O)N3CCOCC3)no2)c1,-3.82%
8,CCOc1ccc(-n2c(-c3ccccc3)c[n+]3c2CCCCC3)cc1.[Br-],-67%
9,O=C(NNC(=S)NC(=O)c1ccccc1[N+](=O)[O-])c1ccc(Cl)cc1Cl,-58.2%
10,CCOc1ccc(Nc2nc(NCCN3CCOCC3)nc(OC)n2)cc1,-63.8%
11,Cc1cccc(COc2ccc(/C=N/NC(=O)c3nnn(-c4nonc4N)c3C)cc2)c1,15.3%
12,O=C(/C=C/c1cccs1)Nc1nccs1,15.8%
13,O=C(N/N=C1\CCS(=O)(=O)c2ccc(F)cc21)c1ccc([N+](=O)[O-])cc1,-19.6%
14,CC(C)(C)OC(=O)N1CCC(C(=O)NCC2CCCO2)CC1 (centres unmarked),16.5%
15,CC1CCN(c2nc3ccccc3nc2C(C#N)C(=O)OC2CCCCC2)CC1 (centres unmarked),11.3%
16,Cc1ccc(N/C(N)=N/c2nc(C)cc(C)n2)cc1,-68.7%
17,COc1ccc(Nc2nc(N3CCN(S(=O)(=O)N(C)C)CC3)nc3ccccc23)cc1,-5.03%
18,COc1ccc2c(c1)c(CC(=O)O)c(C)n2C(=O)c1ccc(Cl)cc1,6.45%
19,O=C(c1cc(Br)ccc1OC(F)F)N1CCN2CCCC2C1 (centres unmarked),-4.15%
20,Cc1c(Nc2c3ccccc3nc3ccccc23)c(=O)n(-c2ccccc2)n1C,-71%
21,Cc1ccc(C)c(OCCC(=O)NNC(=O)Cn2nc(C)cc2C)c1,21.8%
22,Cc1ccc(S(=O)(=O)c2cc3c(=O)n4ccccc4nc3n(CCCN3CCOCC3)c2=N)cc1C,-36.8%
23,Cc1ccnc(N2CCC(C(=O)NNC(=O)COc3cccc4ccccc34)CC2)n1,11.2%
24,Cc1ccc(C(=O)NCCn2cc(SCC(=O)Nc3nnc(C)s3)c3ccccc32)cc1,-3.05%
25,Cc1cccc(N(CC(O)CN2CCOCC2)S(=O)(=O)c2ccccc2)c1 (centres unmarked),-1.7%

row,Compound,"hERG current change (%, negative = inhibition) at 10uM"
1,CCC(CC)C(=O)N1CCN(c2ccccc2)CC1,-2.08%
2,COc1ccccc1NC(=O)CN1CCN(C(=O)c2ccco2)CC1,-22%
3,COCCNC(=O)CN1C(=O)COc2ccc(Cl)cc21,21.8%
4,CN(Cc1ccccc1)C(=O)c1nc[nH]c1C(=O)N1CCN(C(=O)OC(C)(C)C)CC1,11.2%
5,CC1CC(C)CN(C(=O)CNS(=O)(=O)c2ccc(Br)s2)C1 (centres unmarked),-1.92%
6,Cc1ccc2[nH]c3c(=O)n(CC(=O)NCc4ccco4)ncc3c2c1,21.9%
7,O=C(N/C(=C\c1ccc(Cl)cc1)C(=O)N1CCOCC1)c1ccco1,-31.4%
8,O=C(CC(Cc1ccccc1)C(=O)O)Nc1ccccc1 (centres unmarked),25.2%
9,CN(C)c1ccnc2sc3c(=O)n(Cc4ccccc4)cnc3c12,-51%
10,CC1CN(C(=O)COC(=O)c2ccc(O)cc2)CC(C)O1 (centres unmarked),17.4%
11,Cc1nnc2ccc(-c3cccc(NC(=O)c4ccc(Cl)nc4)c3)nn12,-56.7%
12,CSc1ccc(CN2CCC(Cc3ccccc3)CC2)cc1,-65.4%
13,Cc1cc(C(=O)CS(=O)(=O)c2ccc(Cl)cc2)cc(C)c1O,16.6%
14,Cc1cc(C(=O)N/N=C/c2cc([N+](=O)[O-])ccc2O)c2ccccc2n1,6.35%
15,C=C(C)COc1ccc2c(C)c(CCC(=O)NC3CC3)c(=O)oc2c1,-2.92%
16,Cc1cc(C(=O)NCC(=O)OCC(=O)NCC2CCCO2)ccc1[N+](=O)[O-] (centres unmarked),15.3%
17,COCCNC(=O)c1cc2sc3ccccc3c2s1,-8.28%
18,COc1ccc(-c2nc(CN3CCN(Cc4ccccc4)CC3)c(C)o2)cc1,-42.2%
19,COc1cc(C2c3[nH]c4ccccc4c3CCN2Cc2cn(C)nc2C)ccc1F (centres unmarked),1.02%
20,Cc1ccc(-c2c[n+](CC(=O)Nc3cc(=O)n(C)c(=O)n3C)c3n2CCC3)cc1.[Cl-],-0.179%
21,Cc1ccc(Cn2nnnc2CN2CCC(n3nnc4ccccc43)CC2)cc1.Cl,-53.9%
22,COc1cc2c(cc1OC)CN(Cc1cc(=O)oc3cc(C)c(Cl)cc13)CC2,-14.3%
23,CCCCCn1ccc(=N)cc1.I,11.7%
24,CCOCc1[nH]c(=S)[nH]c(=O)c1Cc1ccc(OCC(C)C)cc1,14%
25,CCCn1ncc(CN2CCC(Cc3cccc(F)c3)(C(=O)OCC)CC2)c1C,-59.7%
